# Measured values from PubChem BioAssay.
# Records with an inconclusive call do not appear. Activity calls are given as the source filed them. Unless noted, no stated cut-off is given here; in the data, active means inhibition above about 80%; inactive means the rest.
# How the values were obtained:
# [1] = growth inhibition of DIPG glioma cells, dose response, cell-based, SU-DIPG-XVII, MIPE5.0, CellTiter-Glo, qHTS (AID 1347060; cut-off not given, nearly all actives have AC50 up to about 26 µM;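 further: cells exposed to compound for 48 hours before viability readout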); conditions: SU-DIPG-XVII viability, CellTiter-Glo ATP luminescence
# [2] = growth inhibition of DIPG glioma cells, dose response, cell-based, SU-DIPG-XIII, MIPE5.0, CellTiter-Glo, qHTS (AID 1347064; cut-off not given, nearly all actives have AC50 up to about 23 µM); conditions: SU-DIPG-XIII viability, CellTiter-Glo ATP luminescence
# [3] = viability loss in pontine glioma line – cell-based, SU-DIPG-XXV, MIPE5.0, CellTiter-Glo, qHTS, dose response (AID 1347065; cut-off not given, nearly all actives have AC50 up to about 26 µM;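 further: cells exposed to compound for 48 hours before ATP readout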); conditions: CellTiter-Glo ATP luminescence
# [4] = JHH-DIPG-1 glioma cell viability, MIPE5.0 library, CellTiter-Glo luminescence, qHTS (AID 1347067; cut-off not given, nearly all actives have AC50 up to about 26 µM;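 further: cells exposed to compound for 48 hours before readout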); conditions: JHH-DIPG-1 glioma viability, CellTiter-Glo ATP luminescence
# [5] = SU-DIPG-XXV glioma cell viability, MIPE5.0 library, qHTS (AID 1347068; cut-off not given, nearly all actives have IC50 up to about 30 µM)
# [6] = LFS_MB_P medulloblastoma growth inhibition, cell-based, chromothripsis tumors, cisplatin or BGB combos (AID 1671449); conditions: LFS_MB_P medulloblastoma cells;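 further: cells exposed for 96 hours; 0% = vehicle DMSO and 100% = killing by high DMSO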
# [7] = HDN33 neuroblastoma growth inhibition, cell-based, chromothripsis tumors, cisplatin or BGB combos (AID 1671450); conditions: HDN33 neuroblastoma cells, stronger effect = higher value;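 further: cells exposed to compound for four days; 0% = vehicle DMSO and 100% = cell killing by high DMSO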
# [8] = ICB984 medulloblastoma cell growth inhibition, synergistic combos for chromothripsis tumors, cisplatin or BGB combos (AID 1671451; call rule not given here;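 further: cells exposed for 96 hours before readout; 0% = vehicle DMSO and 100% = killing by high DMSO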); conditions: ICB984 medulloblastoma cells, drug combinations, stronger effect = higher value
# [9] = LFS_MB_1R medulloblastoma cell growth inhibition, synergistic combos for chromothripsis tumors, cisplatin or BGB combos (AID 1671452); conditions: LFS_MB_1R medulloblastoma cells, stronger effect = higher value;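 further: cells exposed for 96 hours before readout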
# [10] = HTB85 osteosarcoma cell growth inhibition, synergistic combos for chromothripsis tumors, BGB or cisplatin IC20 combos (AID 1671453); conditions: HTB85 osteosarcoma cells, drug combinations, stronger effect = higher value;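 further: cells exposed for 96 hours before readout; 0% = vehicle DMSO and 100% = high DMSO killing control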
# [11] = CRL2098 osteosarcoma cell growth inhibition, synergistic combos for chromothripsis tumors, BGB or cisplatin IC20 combos (AID 1671454); conditions: CRL2098 osteosarcoma cells, drug combinations, stronger effect = higher value;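 further: cells exposed for 96 h before readout; 0% = vehicle DMSO and 100% = killing by high DMSO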
# [12] = HD-MB03 medulloblastoma cell growth inhibition, synergistic combos for chromothripsis tumors, BGB or cisplatin IC20 combos (AID 1671455; in the data active means inhibition above about 83%;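 further: 0% = vehicle DMSO and 100% = high DMSO as cytotoxic control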); conditions: HD-MB03 medulloblastoma cells, stronger effect = higher value
# [13] = UWB1.289 ovarian carcinoma cell growth inhibition, synergistic combos for chromothripsis tumors, BGB or cisplatin combos (AID 1671456); conditions: UWB1.289 ovarian carcinoma cells, stronger effect = higher value;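 further: cells exposed to compound for four days; 0% = vehicle DMSO and 100% = killing by high DMSO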
# [14] = LFS_MB_2R medulloblastoma cell growth inhibition, synergistic combos for chromothripsis tumors, cisplatin combos (AID 1671457); conditions: LFS_MB_2R medulloblastoma cells, stronger effect = higher value;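 further: cells exposed to compound for four days before readout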
# [15] = MDA-MB-436 breast carcinoma cell growth inhibition, synergistic combos for chromothripsis tumors, BGB or cisplatin combos (AID 1671458; call rule not given here;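 further: cells exposed for 96 hours; 0% = vehicle DMSO and 100% = killing by high DMSO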); conditions: MDA-MB-436 breast carcinoma growth inhibition, drug combinations, stronger effect = higher value
# [16] = UWB1.289_BRCA1 ovarian cancer growth, cell-based, BGB or cisplatin combinations (AID 1671459); conditions: UWB1.289 BRCA1 ovarian carcinoma, drug combinations, stronger effect = higher value
# [17] = human astrocyte viability loss, single and combined drugs, cytotoxicity control for chromothriptic childhood tumor combination screen, cell-based, BGB or cisplatin IC20 combos (AID 1671460); conditions: Human astrocytes, drug combinations, stronger effect = higher value;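 further: cells exposed to compounds for 96 hours before viability readout; 0% = vehicle and 100% = killing control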
# [18] = growth inhibition of BT084 medulloblastoma cells, cell-based, ICGC_MB145, cisplatin and BGB IC40 combos (AID 1671461); conditions: drug combinations, stronger effect = higher value;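 further: cells exposed to drugs for 96 hours; 0% = vehicle DMSO and 100% = high DMSO full killing control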
# [19] = growth inhibition of RCMB18 medulloblastoma cells, cell-based, cisplatin and BGB IC40 combos (AID 1671462); conditions: stronger effect = higher value;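 further: cells exposed to compound for four days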
# [20] = growth inhibition of CRL1545 osteosarcoma cells, cell-based, cisplatin and BGB IC20 combos (AID 1671464); conditions: stronger effect = higher value;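 further: cells exposed to compound for 96 hours before readout; 0% = vehicle DMSO and 100% = high DMSO killing control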
# [21] = measured here: combination with BGB IC40, at 0.05 µM
# [22] = measured here: with BGB IC20 combination, at 0.5 µM
# [23] = measured here: with cisplatin IC20 combination, at 0.5 µM
# [24] = measured here: combination with cisplatin, at 0.5 µM
# [25] = measured here: combination with cisplatin, at 5 µM
compound,measurement,setting,value
Cn1c(COP(=O)(NCCBr)NCCBr)cnc1[N+](=O)[O-],AC50,[1],20.9 µM (active)
same,outcome,[2],inactive
same,outcome,[3],inactive
same,outcome,[4],inactive
same,outcome,[5],inactive
same,inhibition,"[6]; at 0.5 µM, stronger effect = higher value",16.6% (inactive)
same,inhibition,"[6]; measured here: combination with BGB IC20, at 0.005 µM",-38.7%
same,inhibition,"[6]; measured here: combination with BGB IC40, at 0.005 µM",-32.5%
same,inhibition,[6]; [21],-39.8%
same,inhibition,"[6]; measured here: combination with cisplatin, at 0.5 µM, stronger effect = higher value",62.9%
same,inhibition,"[6]; measured here: combination with cisplatin, at 5 µM, stronger effect = higher value",-58.8%
same,inhibition,"[7]; BGB combo, at 5 µM",19.8%
same,inhibition,[7]; at 0.5 µM,-18.8% (inactive)
same,inhibition,"[7]; cisplatin combo, at 5 µM",19.2%
same,inhibition,[7]; [22],-21.2%
same,inhibition,[7]; [23],-10.2%
same,inhibition,"[7]; single agent, at 5 µM",80.3%
same,inhibition,"[8]; BGB IC20 combo, at 0.005 µM",-13.2%
same,inhibition,"[8]; BGB IC40 combo, at 0.005 µM",-25.1%
same,inhibition,"[8]; BGB IC40 combo, at 0.05 µM",-34.6%
same,inhibition,[8]; at 0.5 µM,-26% (inactive)
same,inhibition,"[8]; cisplatin combo, at 0.05 µM",-39.4%
same,inhibition,"[8]; cisplatin combo, at 0.5 µM",-24.4%
same,inhibition,"[8]; cisplatin combo, at 5 µM",-33.7%
same,inhibition,"[8]; measured here: 5 uM single agent, at 5 µM",-29.2%
same,inhibition,[9]; at 0.5 µM,-28.2% (inactive)
same,inhibition,[9]; [21],-23.6%
same,inhibition,[9]; [24],-60.8%
same,inhibition,[9]; [25],3.76%
same,inhibition,[10]; at 0.5 µM,-13.1% (inactive)
same,inhibition,"[10]; measured here: with BGB IC20, at 0.5 µM",-24.6%
same,inhibition,"[10]; measured here: with BGB IC20, at 5 µM",10.3%
same,inhibition,"[10]; measured here: with cisplatin IC20, at 0.5 µM",-0.449%
same,inhibition,"[10]; measured here: with cisplatin IC20, at 5 µM",2.49%
same,inhibition,"[10]; single agent, at 5 µM",1.71%
same,inhibition,[11]; at 0.5 µM,-67.6% (inactive)
same,inhibition,"[11]; measured here: combination with BGB at IC20, at 0.5 µM",-30.9%
same,inhibition,"[11]; measured here: combination with cisplatin at IC20, at 0.5 µM",-117%
same,inhibition,[12]; at 0.5 µM,-3.14% (inactive)
same,inhibition,"[12]; measured here: combo with BGB at IC20, at 0.5 µM",-10.4%
same,inhibition,"[12]; measured here: combo with cisplatin at IC20, at 0.5 µM",4.61%
same,inhibition,[13]; at 0.5 µM,3.29% (inactive)
same,inhibition,"[13]; measured here: inhibition with BGB combination, at 0.05 µM",-25.1%
same,inhibition,"[13]; measured here: inhibition with cisplatin combination, at 0.05 µM",-14.8%
same,inhibition,[14]; at 0.5 µM,-29.8% (inactive)
same,inhibition,[14]; [24],-33.9%
same,inhibition,[14]; [25],-23.3%
same,inhibition,[15]; at 0.5 µM,-13.5% (inactive)
same,inhibition,"[15]; measured here: BGB combination, at 0.5 µM",-12%
same,inhibition,"[15]; measured here: BGB combination, at 5 µM",10.1%
same,inhibition,"[15]; measured here: cisplatin combination, at 0.5 µM",-29.2%
same,inhibition,"[15]; measured here: cisplatin combination, at 5 µM",7.72%
same,inhibition,"[16]; BGB combination, concentration series, at 5 µM",-3.84%
same,inhibition,[16]; at 0.5 µM,-16% (inactive)
same,inhibition,"[16]; cisplatin combination, concentration series, at 5 µM",-17.2%
same,inhibition,[17]; at 0.5 µM,-2.6% (inactive)
same,inhibition,"[17]; measured here: combo with BGB IC20, at 0.5 µM",-17%
same,inhibition,"[17]; measured here: combo with cisplatin IC20, at 0.5 µM",9.13%
same,inhibition,[18]; at 0.5 µM,-25.1% (inactive)
same,inhibition,"[18]; cisplatin combination, at 0.5 µM",-38.4%
same,inhibition,"[18]; cisplatin combination, at 5 µM",-11.7%
same,inhibition,"[18]; measured here: BGB IC40 combination 0.05 uM, at 0.05 µM",14.8%
same,inhibition,"[18]; single agent, at 5 µM",-36.3%
same,inhibition,[19]; at 0.5 µM,-3.65% (inactive)
same,inhibition,"[19]; cisplatin combo, at 5 µM",1.65%
same,inhibition,"[19]; measured here: BGB IC40 combination, at 0.05 µM",-12.5%
same,inhibition,[19]; [24],13.3%
same,inhibition,"[19]; single agent, at 5 µM",-38.1%
same,inhibition,[20]; at 0.5 µM,-36.2% (inactive)
same,inhibition,[20]; [22],-10%
same,inhibition,[20]; [23],-51.7%
same,inhibition,"[20]; single agent, at 0.05 µM",-14%
same,inhibition,"[20]; single agent, at 5 µM",52.6%
